Reference: PubChem BioAssay
The source made the active and inactive calls. No rule for the calls is given here.

assay: blockers of DNA damage checkpoint Chk1 activation – imaging, HeLa, hydroxyurea, phospho-Chk1 antibody, percent positive cells, primary screen (AID 1186); details: hydroxyurea-induced phospho-Chk1 immunofluorescence imaging, higher = more signal

SMILES	z-score
Cc1cc(C)c(C(O)C2C=CC3C(=O)N(c4ccccc4)C(=O)C3N2Nc2ccc(C#N)cc2)c(C)c1 (stereo not given)	0.0661 (inactive)
COCCOC(=O)N1C(=O)[C@@]2(c3cc(C#CCNC(N)=O)ccc31)[C@H](c1ccc(OCCO)cc1)N1[C@H](c3ccccc3)[C@H](c3ccccc3)OC(=O)[C@H]1[C@@H]2C(=O)N1CCc2cc(OC)c(OC)cc2C1	-0.102 (inactive)
Cc1ccc(S[C@]2(C(=O)NCC(C)C)CC(=O)N(Cc3ccccc3)[C@@H]2c2ccc(CO)cc2I)cc1	0.292 (inactive)
C=CC(=C)C1=CCO[C@@H]1[C@H]1CCCN1S(=O)(=O)c1ccccc1[N+](=O)[O-]	-0.0283 (inactive)
COCC(=C=CC[C@@H](O)c1ccc(CO)o1)CCO	-1 (inactive)
[N-]=[N+]=Nc1ccccc1C[C@]1(C(=O)NCCN2CCOCC2)N=C(c2ccc(OCCCO)cc2)O[C@H]1c1ccccc1	0.184 (inactive)
COc1ccc(C(=O)Nc2cccc(CN3C(=O)[C@]4(O[C@H](CC(=O)N5CCC[C@H]5CO)[C@@H]([Si](C)(C)c5ccc(OC)cc5)[C@@H]4C)c4ccccc43)c2)cc1	-0.0977 (inactive)
CCCCCN1CC=CC23O[C@@H]4/C=C\CCC(C)OC(=O)C4[C@H]2C(=O)N(CCCCCO)[C@@H]3C1=O (stereo not given in full)	-0.464 (inactive)
CCCCCN1CC=CC23O[C@@H]4C=CCOC(=O)[C@@H]4[C@H]2C(=O)N(CCCO)[C@@H]3C1=O (stereo not given in full)	0.679 (inactive)
O=C1O[C@H](c2ccccc2)[C@H](c2ccccc2)N2[C@H]1[C@@H](C(=O)Nc1nc3ccccc3s1)[C@]1(C(=O)Nc3ccccc31)[C@H]2c1ccc(O)cc1	0.282 (inactive)
O=C1O[C@H](c2ccccc2)[C@H](c2ccccc2)N2[C@H]1[C@@H](C(=O)O)[C@]1(C(=O)Nc3ccc(C#CC4=CCCCC4)cc31)[C@H]2c1ccc(OCCO)cc1	0.222 (inactive)
CC=CC(O)C1C=CC2C(=O)N(c3ccccc3)C(=O)C2N1Nc1ccc(C(C)C)cc1 (stereo not given)	0.55 (inactive)
O=C1OCCC=C[C@H]2OC34C=CCN(Cc5ccccc5)C(=O)[C@H]3N(CCCCCO)C(=O)[C@@H]4C12 (stereo not given in full)	-0.218 (inactive)
COCCOC(=O)N1C(=O)[C@@]2(c3cc(C#CCNC(N)=O)ccc31)[C@H](c1ccc(O)cc1)N1[C@H](c3ccccc3)[C@H](c3ccccc3)OC(=O)[C@H]1[C@@H]2C(=O)Nc1nc2ccccc2s1	-0.373 (inactive)
O=C1O[C@H](c2ccccc2)[C@H](c2ccccc2)N2[C@H]1[C@@H](C(=O)O)[C@]1(C(=O)Nc3ccc(C#CC4(O)CCCCCC4)cc31)[C@H]2c1ccc(OCCO)cc1	-0.125 (inactive)
O=C1OCCC=C[C@H]2OC34C=CCN(c5ccc6ccccc6c5)C(=O)[C@H]3N(CCCCCO)C(=O)[C@@H]4C12 (stereo not given in full)	-0.202 (inactive)
Cc1ccc(S[C@]2(C(=O)NC3CC3)CC(=O)N(C3CCCCC3)[C@@H]2c2ccc(CO)cc2I)cc1	-0.0105 (inactive)
COc1cc2c(cc1O)C(C)N(Cc1cccc(OC(F)(F)F)c1)CC2 (stereo not given)	0.0708 (inactive)

SMILES	z-score
COc1ccc(C#Cc2ccc3c(c2)[C@]2(C(=O)N3)[C@H](c3ccc(O)cc3)N3[C@H](c4ccccc4)[C@H](c4ccccc4)OC(=O)[C@H]3[C@@H]2C(=O)N2CCCCCCC2)cc1	-0.184 (inactive)
COC(=O)[C@@]1(Cc2ccccc2)[C@H]2c3cc(C(=O)N(C)C)n(Cc4cc(C)n(C)n4)c3C[C@H]2CN1C(=O)c1ccccc1	0.489 (inactive)
C=CC(COC(C)=O)NS(=O)(=O)c1ccc(Br)cc1 (stereo not given)	0.363 (inactive)
COC(=O)c1c(CC[C@@H](CO)NC(=O)N[C@@H](Cc2ccccc2)Cn2cc(C3(O)CCCCC3)nn2)oc(C(C)=O)c1C(=O)OC	-0.0682 (inactive)
COC(=O)C(CC#Cc1ccc2c(c1)[C@]1(C(=O)N2)[C@H](C(=O)NC[C@H](O)c2ccccc2)[C@H]2C(=O)O[C@H](c3ccccc3)[C@H](c3ccccc3)N2[C@@H]1c1ccc(OCCO)cc1)C(=O)OC	-0.0625 (inactive)
C=CCC(OC(C)=O)[C@@H]1[C@@H](N(Cc2ccc(-c3cccc(C(F)(F)F)c3)o2)C(=O)c2ccc(C)cc2)c2cc(OCCCO)ccc2N1C(=O)c1ccc(-c2ccccc2)cc1 (stereo not given in full)	-0.205 (inactive)
COc1cccc(C(=O)O[C@H]2CC[C@]3(C)C4=C(CCC3C2(C)C)[C@]2(C)CC[C@H]([C@H](C)CCCC(C)C)[C@@]2(C)CC4)c1 (stereo not given in full)	0.811 (inactive)
CN(C)C(=O)[C@@]1(CCC(=O)OC(C)(C)C)N=C(c2ccc(OCCCO)cc2)O[C@H]1c1ccccc1	0.196 (inactive)
O=C1OCCC/C=C\[C@H]2OC34C=CCN(Cn5nnc6ccccc65)C(=O)[C@H]3N(CCCCCO)C(=O)[C@@H]4C12 (stereo not given in full)	0.812 (inactive)
C=C[C@H](C)[C@@H](O)c1ccc(O)c2ccccc12	0.736 (inactive)
COc1ccc(CCNC(=O)[C@@]2(Sc3ccc(C)cc3)CC(=O)N(Cc3ccccc3Cl)[C@@H]2c2ccc(CO)cc2I)cc1	0.351 (inactive)
COCCOC(=O)N1C(=O)[C@@]2(c3cc(C#CCNC(N)=O)ccc31)[C@H](C(=O)N1CCN(c3ncccn3)CC1)[C@H]1C(=O)O[C@H](c3ccccc3)[C@H](c3ccccc3)N1[C@@H]2c1ccccc1OCCO	0.197 (inactive)
CCCCCN1CC=CC23O[C@@H]4/C=C\CCCOC(=O)C4[C@H]2C(=O)N(CCCCCCO)[C@@H]3C1=O (stereo not given in full)	-0.792 (inactive)
O=C1N(CCS(=O)(=O)c2ccccc2)Cc2ccccc2C[C@]12N=C(c1ccc(OCCCO)cc1)O[C@@H]2c1ccccc1	-0.719 (inactive)
COC(=O)[C@@]1(Cc2ccccc2N=[N+]=[N-])COC(c2ccc(OCCCO)cc2)=N1	0.428 (inactive)
C=C(CCCC)C(=O)CC[C@H](OC(=O)c1cccnc1)c1cccc(OCCO)c1	-0.296 (inactive)
CCOC(=O)C[C@H]1[C@H](OC(=O)c2ccc(-c3ccccc3)cc2)[C@@H](NC(=O)c2ccc3ccccc3c2)c2cc(OCCCO)ccc2N1C(=O)Cc1ccc(OC)cc1	-0.192 (inactive)
